HDAC3 inhib: HDAC3 deacetylase inhibitors, primary screen, biochemical, fluorescence, cell-free homogeneous | Histone deacetylase 3 (Homo sapiens), O15379 | inhibition, % at 8.3 µM | recombinant HDAC3, fluorogenic peptide/trypsin coupled | 0.15% of 320,000 active; in the data active means inhibition above about 26%, passing the limit was not always enough
ALR inh: inhibitors of human ALR sulfhydryl oxidase, primary screen, biochemical, H2O2 detection, HRP-luminol luminescence, single point; FAD-linked sulfhydryl oxidase ALR (Homo sapiens), P55789; purified ALR, DTT oxidation; inhibition, % (concentration not given with the values); 3.8% of 290,000 active; AID 485317, 2010;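 active means mean replicate inhibition above about 79%, with every replicate also reaching it, limit read from the data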
Target sequence (P55789 whole entry, looked up): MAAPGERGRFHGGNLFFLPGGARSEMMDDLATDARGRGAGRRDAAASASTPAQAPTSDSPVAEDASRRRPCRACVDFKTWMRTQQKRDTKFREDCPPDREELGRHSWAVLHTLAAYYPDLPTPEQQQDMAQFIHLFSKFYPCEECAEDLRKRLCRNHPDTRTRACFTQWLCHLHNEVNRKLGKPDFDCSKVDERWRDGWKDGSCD
NPR2 activator: human GC-B receptor activators, primary screen, HEK293 GC-B cells, cGMP TR-FRET, EC30 CNP; activation, % at 10 µM; 0.11% of 370,000 active; Atrial natriuretic peptide receptor 2 (Homo sapiens), P20594; 0% at EC30 CNP, 100% saturating CNP;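 active means activation at 10 µM reaching about 35% in either raw or pattern-adjusted values, limit read from the data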
NPR1 activator: GC-A stimulated cGMP production enhancers – HEK293 GC-A cells, cGMP TR-FRET, EC30 ANP, primary screen; Atrial natriuretic peptide receptor 1 (Homo sapiens), P16066; activation, % at 10 µM; AID 1671463, 2021; 0.14% of 370,000 active; 0% at EC30 ANP, 100% saturating ANP; in the data active means activation above about 40%
Starred values were filed as active, the others as inactive. The entries come from a sample that favours hits as a whole.

Results for O=C(Oc1csc(=S)n1C(=O)c1ccccc1)c1ccccc1 ?
HDAC3 inhib: 36.6*; ALR inh: 10.0

How did Clc1ccc(CSc2snnc2-c2ccccc2)cc1 do in these assays?
HDAC3 inhib: 1.8; ALR inh: -7.7; NPR2 activator: -3.4; NPR1 activator: 2.0

Results for CCOC(=O)CC(c1ccc([N+](=O)[O-])cc1)n1c(C)ccc1C (stereo not given) ?
HDAC3 inhib: -3.9; ALR inh: 24.0; NPR2 activator: -4.6; NPR1 activator: -7.4

What do the screens show for `COC(=O)/C=C/c1ccc(OC(=O)OC)c(OC(=O)OC)c1`?
HDAC3 inhib: -0.5; ALR inh: 98.0*; NPR2 activator: -3.2; NPR1 activator: -0.3

How did COCCn1c(SCc2cnc(-c3ccccc3)s2)nnc1-c1ccncc1 do in these assays?
HDAC3 inhib: -1.7; ALR inh: 98.6*; NPR2 activator: -10.8; NPR1 activator: -6.8

What do the screens show for `O=C(CN1CCCCC1)NNc1nc(-c2ccccc2)c2cc(Br)ccc2n1`?
HDAC3 inhib: -6.3; ALR inh: 89.8*; NPR2 activator: 0.8; NPR1 activator: -3.5

Results for Cc1ccc(N=Nc2c(=O)[nH]n3c(C)cc(C)nc23)cc1 ?
HDAC3 inhib: 13.0; ALR inh: 9.4; NPR2 activator: -16.7; NPR1 activator: -8.7

Results for N#CC1=C(N)Oc2n[nH]c(-c3cccs3)c2C1c1ccco1 (stereo not given) ?
HDAC3 inhib: -5.9; ALR inh: 75.0*; NPR2 activator: -4.3; NPR1 activator: -6.0

Results for CNC(=S)NNc1nc(N2CCOCC2)nc(N2CCOCC2)n1 ?
HDAC3 inhib: -7.2; ALR inh: 84.9*; NPR2 activator: -2.3; NPR1 activator: -2.0

What do the screens show for `CC(=O)NC(c1ccco1)c1cc(Cl)c2ccccc2c1O` (stereo not given)?
HDAC3 inhib: -34.6; ALR inh: 88.1*; NPR2 activator: 3.2; NPR1 activator: -2.8

What do the screens show for `CSc1nc2ccc3nc(NC(=O)c4ccc(Cl)s4)sc3c2s1`?
HDAC3 inhib: 8.5; ALR inh: 91.1*

How did CC(=O)Nc1ccc(S(=O)(=O)NC2CC(=O)N(c3ccc(C)c(C)c3)C2)cc1 (stereo not given) do in these assays?
HDAC3 inhib: -7.8; ALR inh: -3.6; NPR2 activator: 5.1; NPR1 activator: -4.5

Results for CCCCNc1ncnc2[nH]ncc12 ?
NPR2 activator: -1.1; NPR1 activator: -2.6

How did COc1ccc(/C=C(\CC(=O)O)c2nc3ccccc3s2)cc1O do in these assays?
HDAC3 inhib: 1.9; ALR inh: 91.9*; NPR2 activator: -2.8; NPR1 activator: -1.9

How did CCOc1ccc(C/C(O)=C2\C(=O)CC(C)(C)CC2=NCC(=O)O)cc1OCC do in these assays?
HDAC3 inhib: -2.8; ALR inh: 0.4; NPR2 activator: 3.6; NPR1 activator: 0.2

What do the screens show for `CCOC(=O)CC(NC(=O)c1cc2cccc(OC)c2oc1=O)c1ccc(OC)cc1` (stereo not given)?
HDAC3 inhib: -0.6; ALR inh: 1.1; NPR2 activator: -7.6; NPR1 activator: 4.8

How did CCN(CCNC(=O)Cn1c(=O)sc2ccccc21)c1ccccc1 do in these assays?
HDAC3 inhib: -1.0; ALR inh: 98.2*; NPR2 activator: 1.8; NPR1 activator: -6.3

How did COCCNc1nnnc2c1sc1nc(N3CCOCC3)c3c(c12)CC(C)(C)OC3 do in these assays?
HDAC3 inhib: 6.1; ALR inh: -4.1; NPR2 activator: 27.6; NPR1 activator: 29.4

What do the screens show for `Cc1ccc(N2C(=O)c3sc4nnc(C)c(=O)n4c3C2=O)cc1`?
HDAC3 inhib: 6.2; ALR inh: 98.5*; NPR2 activator: -20.3; NPR1 activator: -2.5

What do the screens show for `CC1(C)CC(=O)C2=C(C1)NC(=O)CC2`?
NPR2 activator: 2.7; NPR1 activator: 1.6

How did CCOC(=O)CSC(=S)NC(=O)c1ccc(OC)cc1 do in these assays?
HDAC3 inhib: 78.7*; ALR inh: 100.1*; NPR2 activator: 0.1; NPR1 activator: -0.1

What do the screens show for `O=C(c1cccc(C(F)(F)F)c1)C1CCCN(C(=O)CN2CCOC2=O)C1` (stereo not given)?
ALR inh: -3.3; NPR2 activator: 3.4; NPR1 activator: 4.2

Results for O=C(Cc1ccc(F)cc1)N1CCN=C1SCc1ccc([N+](=O)[O-])cc1 ?
HDAC3 inhib: -0.2; ALR inh: 98.5*; NPR2 activator: 4.5; NPR1 activator: -2.2

What do the screens show for `CCCCCCn1c(N2CCN(c3ccccc3)CC2)nc2c1c(=O)n(C)c(=O)n2C`?
HDAC3 inhib: 7.6; ALR inh: 3.4; NPR2 activator: -4.3; NPR1 activator: -8.6

Results for CC(C)[C@H](NC(=O)c1ccco1)C(=O)N1CCC[C@H]1C(=O)NCc1ccccc1 ?
NPR2 activator: -1.7; NPR1 activator: 2.6

Results for CSc1nsc(SCC(=O)Nc2cccc(NC(C)=O)c2)n1 ?
HDAC3 inhib: 6.2; ALR inh: 99.3*; NPR2 activator: -2.2; NPR1 activator: -7.3

Results for Cc1csc(SCCn2c(N3CCN(c4ccccc4)CC3)nc3c2c(=O)[nH]c(=O)n3C)n1 ?
HDAC3 inhib: -3.9; ALR inh: 98.5*; NPR2 activator: -3.2; NPR1 activator: -7.8

How did Cc1cccc(N=C(NO)c2nonc2N)c1 do in these assays?
HDAC3 inhib: -0.8; ALR inh: 88.8*; NPR2 activator: 8.6; NPR1 activator: -0.8

How did COc1ccc(N2CCC(CNC(=O)Nc3ccc(C)c(C)c3)C2)cc1 (stereo not given) do in these assays?
HDAC3 inhib: -5.2; ALR inh: 15.1; NPR2 activator: -2.7; NPR1 activator: 14.9

Results for CC1(C(=O)OCC(=O)Nc2nc(-c3ccc(F)c(F)c3)cs2)CC1(Cl)Cl (stereo not given) ?
HDAC3 inhib: 0.7; ALR inh: -0.4; NPR2 activator: -4.1; NPR1 activator: 13.4

Results for O=S(=O)(c1cccs1)n1cnc2ccccc21 ?
HDAC3 inhib: -4.8; ALR inh: 97.1*; NPR2 activator: -5.9; NPR1 activator: -2.3

How did CN(C)CCNC(=O)C(=O)NCC(c1ccc2c(c1)OCO2)N1CCN(c2ccc(F)cc2)CC1 (stereo not given) do in these assays?
HDAC3 inhib: 1.7; ALR inh: 98.8*; NPR2 activator: 5.5; NPR1 activator: 0.7

How did COc1ccc(C2C(C#N)=C(N)N(c3ccccc3C#N)C3=C2C(=O)CCC3)cc1CN1CCCC1 (stereo not given) do in these assays?
HDAC3 inhib: 4.6; ALR inh: -0.7; NPR2 activator: 3.6; NPR1 activator: 2.9

High-throughput results deposited in PubChem BioAssay by several laboratories.
